According to PubChem BioAssay (NCATS):
Inconclusive results are not listed. Calls of active or inactive are those of the source. Unless noted, calls come from the whole dose curve.

Experiments:
[1] = qHTS for Inhibitors of the Functional Ribonucleoprotein Complex (vRNP) of Lassa (LASV) Arenavirus: LASV Primary Screen - GLuc reporter signal (AID 1347082; calls by dose curve; tested in HEK293 reporter line; note: nearly all actives have a fitted effect of over 60% in size)
[2] = qHTS for Inhibitors of the Functional Ribonucleoprotein Complex (vRNP) of Lassa (LASV) Arenavirus: Viability assay - alamar blue signal for LASV Primary Screen (AID 1347083; calls by dose curve; tested in HEK293 reporter line; note: nearly all actives have a fitted effect of over 80% in size)
[3] = qHTS for Inhibitors of the Functional Ribonucleoprotein Complex (vRNP) of Lymphocytic Choriomeningitis Arenaviruses (LCMV): Viability assay - alamar blue signal for LCMV Primary Screen (AID 1347085; calls by dose curve; tested in HEK293 reporter line; note: nearly all actives have a fitted effect of over 80% in size)
[4] = target: Nucleoprotein (Lymphocytic choriomeningitis virus (strain Armstrong)) (UniProt P09992); assay: qHTS for Inhibitors of the Functional Ribonucleoprotein Complex (vRNP) of Lymphocytic Choriomeningitis Arenaviruses (LCMV): LCMV Primary Screen - GLuc reporter signal (AID 1347086); note: nearly all actives have a fitted effect of over 70% in size
Sequence of Nucleoprotein (Lymphocytic choriomeningitis virus (strain Armstrong)) (P09992 whole entry, looked up): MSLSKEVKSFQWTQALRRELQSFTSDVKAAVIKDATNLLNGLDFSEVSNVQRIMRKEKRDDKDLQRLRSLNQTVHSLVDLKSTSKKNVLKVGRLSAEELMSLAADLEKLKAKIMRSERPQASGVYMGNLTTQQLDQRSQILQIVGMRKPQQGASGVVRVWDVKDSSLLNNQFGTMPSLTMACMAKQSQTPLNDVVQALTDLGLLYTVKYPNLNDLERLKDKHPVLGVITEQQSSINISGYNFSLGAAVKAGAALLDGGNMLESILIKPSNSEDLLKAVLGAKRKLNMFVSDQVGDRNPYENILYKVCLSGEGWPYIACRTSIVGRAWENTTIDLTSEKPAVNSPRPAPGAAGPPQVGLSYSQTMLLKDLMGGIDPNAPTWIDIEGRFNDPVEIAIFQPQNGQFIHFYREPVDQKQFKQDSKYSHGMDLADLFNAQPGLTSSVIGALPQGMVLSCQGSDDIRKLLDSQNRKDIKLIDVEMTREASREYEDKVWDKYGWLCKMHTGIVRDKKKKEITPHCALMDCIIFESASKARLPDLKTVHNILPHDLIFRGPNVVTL
% is set by controls: 0 for no effect and ±100 for the full control effect.
Note: series mostly up to about 57 µM.

COc1ccnc2c1CCCCC2S(=O)c1nc2ccccc2[nH]1 (stereo not given)
inactive: Potency [1] | Potency [2] | Potency [3] | Potency [4]

OC[C@@H](O)[C@H](O)[C@H](O)[C@@H](O)CO
inactive: Potency [1] | Potency [2] | Potency [3] | Potency [4]

CC(=O)/C=C/C=C1/C2CCC(C2)C1(C)C (stereo not given)
inactive: Potency [1] | Potency [2] | Potency [3] | Potency [4]

CNC(=O)c1cnn(-c2nc(N)c3ncn([C@@H]4O[C@H](CO)[C@@H](O)[C@H]4O)c3n2)c1
inactive: Potency [1] | Potency [2] | Potency [3] | Potency [4]

O=C(O)CCC(=O)c1ccc(-c2ccccc2)cc1
inactive: Potency [1] | Potency [2] | Potency [3] | Potency [4]

O=C(OCC(COC(=O)c1cccnc1)(COC(=O)c1cccnc1)COC(=O)c1cccnc1)c1cccnc1
inactive: Potency [1] | Potency [2] | Potency [3] | Potency [4]

OC[C@]1(O)OC[C@@H](O)[C@H](O)[C@@H]1O
inactive: Potency [1] | Potency [2] | Potency [3] | Potency [4]

COc1ccc(C(Cl)=C(c2ccc(OC)cc2)c2ccc(OC)cc2)cc1
inactive: Potency [1] | Potency [2] | Potency [3] | Potency [4]

CCN(CC)C(=O)C1CN2CCc3cc(OC)c(OC)cc3C2CC1OC(C)=O (stereo not given)
inactive: Potency [1] | Potency [2] | Potency [3] | Potency [4]

COc1ccc(CCC(C)=O)cc1
inactive: Potency [1] | Potency [2] | Potency [3] | Potency [4]

CCCOc1ccccc1-c1nc2n[nH]nc2c(=O)[nH]1
inactive: Potency [1] | Potency [2] | Potency [3] | Potency [4]

Cc1ncc(CSSCc2cnc(C)c(O)c2CO)c(CO)c1O
inactive: Potency [1] | Potency [2] | Potency [3] | Potency [4]

Cc1ncc(COP(=O)(O)O)c(C=O)c1O
inactive: Potency [1] | Potency [2] | Potency [3] | Potency [4]

C[C@@H]1CCC[C@H](C)N1CCCC(O)(c1ccccc1)c1ccccn1 (stereo not given in full)
inactive: Potency [1] | Potency [2] | Potency [3] | Potency [4]

NS(=O)(=O)c1cc2c(cc1Cl)NCNS2(=O)=O
inactive: Potency [1] | Potency [2] | Potency [3] | Potency [4]

CC1(C)[C@@H](OC(=O)CCC(=O)O)CC[C@]2(C)[C@H]3C(=O)C=C4[C@@H]5C[C@@](C)(C(=O)O)CC[C@]5(C)CC[C@@]4(C)[C@]3(C)CC[C@@H]12
inactive: Potency [1] | Potency [2] | Potency [3] | Potency [4]

CCc1ccc(C(=O)C(C)CN2CCCCC2)cc1 (stereo not given)
inactive: Potency [1] | Potency [2] | Potency [3] | Potency [4]

C1CCC(C(CC2CCCCN2)C2CCCCC2)CC1 (stereo not given)
inactive: Potency [1] | Potency [2] | Potency [3] | Potency [4]

CCCCCCCCCCCCOS(=O)(=O)O
inactive: Potency [1] | Potency [2] | Potency [3] | Potency [4]

O=C(CCN1CCN(CCO)CC1)N1c2ccccc2Sc2ccc(C(F)(F)F)cc21
inactive: Potency [1] | Potency [2] | Potency [3] | Potency [4]

C[N+](C)(C)CCOC(=O)CCC(=O)OCC[N+](C)(C)C
inactive: Potency [1] | Potency [2] | Potency [3] | Potency [4]

COc1ccc2c(c1)C(=O)N(CCc1ccc(S(=O)(=O)NC(=O)NC3CCCCC3)cc1)C(=O)C2(C)C
inactive: Potency [1] | Potency [2] | Potency [3] | Potency [4]

CC(C)(C)C(=O)C(Oc1ccc(Cl)cc1)n1ccnc1 (stereo not given)
inactive: Potency [1] | Potency [2] | Potency [3] | Potency [4]

O=C(/C=C/c1ccc(O)c(O)c1)O[C@@H]1C[C@@](OC(=O)/C=C/c2ccc(O)c(O)c2)(C(=O)O)C[C@@H](O)[C@@H]1O
inactive: Potency [1] | Potency [2] | Potency [3] | Potency [4]

COc1ccc2c(c1)c(CC(=O)OCC(=O)O)c(C)n2C(=O)c1ccc(Cl)cc1
inactive: Potency [1] | Potency [2] | Potency [3] | Potency [4]

CCn1cc(C(=O)O)c(=O)c2cc(F)c(N3CCN(C)CC3)cc21
inactive: Potency [1] | Potency [2] | Potency [3] | Potency [4]

CC1=C(C)C(=O)C(CCCCC#CCCCC#CCO)=C(C)C1=O
inactive: Potency [1] | Potency [2] | Potency [3] | Potency [4]

CC(C(=O)O)c1ccc2c(c1)Cc1cccnc1O2 (stereo not given)
inactive: Potency [1] | Potency [2] | Potency [3] | Potency [4]

Oc1ccc(/C=C/c2cc(O)cc(O)c2)cc1
inactive: Potency [1] | Potency [2] | Potency [3] | Potency [4]

Nc1c2c(nc3ccccc13)CCCC2
inactive: Potency [1] | Potency [2] | Potency [3] | Potency [4]

N=C(N)c1ccc2cc(OC(=O)c3ccc(N=C(N)N)cc3)ccc2c1
inactive: Potency [1] | Potency [2] | Potency [3] | Potency [4]

CCOCCOC(=O)/C=C/c1ccc(OC)cc1
inactive: Potency [1] | Potency [2] | Potency [3] | Potency [4]

C#CCN(C)CCCOc1ccc(Cl)cc1Cl
inactive: Potency [1] | Potency [2] | Potency [3] | Potency [4]

c1ccc2c(c1)CCc1ccccc1N2
inactive: Potency [1] | Potency [2] | Potency [3] | Potency [4]

Nc1c2c(nc3ccccc13)CCCC2O (stereo not given)
inactive: Potency [1] | Potency [2] | Potency [3] | Potency [4]

CCOC(=O)c1cc(=O)c2c(OCC(COc3cccc4oc(C(=O)OCC)cc(=O)c34)OC(=O)[C@@H](N)CCCCN)cccc2o1
inactive: Potency [1] | Potency [2] | Potency [3] | Potency [4]

Nc1ccc(C(=O)N2CC3CC(CN(Cc4ccccc4)C3)C2)cc1
inactive: Potency [1] | Potency [2] | Potency [3] | Potency [4]

CCC(=O)c1ccc2c(c1)N(CCCN(C)C)c1ccccc1S2
inactive: Potency [1] | Potency [2] | Potency [3] | Potency [4]

NNC(=O)CP(=O)(c1ccccc1)c1ccccc1
inactive: Potency [1] | Potency [2] | Potency [3] | Potency [4]

CC1CC(OC(=O)C(O)c2ccccc2)CC(C)(C)N1C (stereo not given)
inactive: Potency [1] | Potency [2] | Potency [3] | Potency [4]

Cc1cccc(N(C)C(=S)Oc2ccc3c(c2)CCC3)c1
inactive: Potency [1] | Potency [2] | Potency [3] | Potency [4]

COc1ccccc1OC(=O)Oc1ccccc1OC
inactive: Potency [1] | Potency [2] | Potency [3] | Potency [4]

CC1(C)CCC(C)(C)c2cc(NC(=O)c3ccc(C(=O)O)cc3)ccc21
inactive: Potency [1] | Potency [2] | Potency [3] | Potency [4]

CCN(CC)C(=O)Nc1ccc(OCC(O)CNC(C)(C)C)c(C(C)=O)c1 (stereo not given)
inactive: Potency [1] | Potency [2] | Potency [3] | Potency [4]

CCN[C@@H]1C[C@H](N)[C@@H](OC2OC(CN)=CCC2N)[C@H](O)[C@H]1O[C@H]1OC[C@](C)(O)[C@H](NC)[C@H]1O (stereo not given in full)
inactive: activity change, negative = inhibition [1] -2.08% [at 0.757 µM] | activity change, negative = reduced viability [2] -5.5% [at 0.757 µM] | activity change, negative = lower viability [3] 0.253% [at 0.757 µM] | activity change, negative = inhibition [4] 10% [at 0.757 µM]

O=C(O)c1ccccc1Nc1cc(Cl)ccc1C(=O)O
inactive: Potency [1] | Potency [2] | Potency [3] | Potency [4]

Cc1ccc(N(CC2=NCCN2)c2cccc(O)c2)cc1
inactive: Potency [1] | Potency [2] | Potency [3] | Potency [4]

Nc1ccn(C2CO[C@H](CO)O2)c(=O)n1 (stereo not given in full)
inactive: Potency [1] | Potency [2] | Potency [3] | Potency [4]

Cc1cc(NC(=O)C2=C(O)c3ccccc3S(=O)(=O)N2C)no1
inactive: Potency [1] | Potency [2] | Potency [3] | Potency [4]

CC(=O)N1CCN(c2ccc(O)cc2)CC1
inactive: Potency [1] | Potency [2] | Potency [3] | Potency [4]

Cc1cc(N)c2cc(NC(=O)Nc3ccc4nc(C)cc(N)c4c3)ccc2n1
inactive: Potency [1] | Potency [2] | Potency [3] | Potency [4]

C=CCCCCCCCCC(=O)O
inactive: Potency [1] | Potency [2] | Potency [3] | Potency [4]

O=C(O)CCNC(=O)c1ccccc1
inactive: Potency [1] | Potency [2] | Potency [3] | Potency [4]

CCCOC(=O)c1ccc(N)cc1
inactive: Potency [1] | Potency [2] | Potency [3] | Potency [4]

CCCCOc1cc(C(=O)OCCN(CC)CC)ccc1N
inactive: Potency [1] | Potency [2] | Potency [3] | Potency [4]
